In all, about 3,200 compounds went through this assay and about 300 (9.4%) showed activity. The full list was thinned out, with actives kept by preference.
Test system: A673/TR/shEF
Test: cell viability (LOESS-normalised, relative to median of negative controls) (log2 ratio); higher = more viable cells (less compound effect), active = hit call of the paper (over 3 MAD below the median)
Conditions: treatment time: 72 h
Procedure, shortened: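 For three days, A673/TR/shEF Ewing sarcoma cells in 384-well plates (1,500 per well) were treated with library compounds at two or more concentrations or with DMSO controls, after doxycycline had been added or withheld 24 h beforehand to induce EWS-FLI1 shRNA knockdown. Viability was read by CellTiter-Glo luminescence on an Envision reader. The data were LOESS-corrected per plate, divided by the median of negative controls and log2-transformed.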

[1] = 0.25 µM, library screen: screen1, EWS-FLI1 expression: high (no doxycycline)
[2] = 0.25 µM, library screen: screen1, EWS-FLI1 expression: low (doxycycline-induced shRNA knockdown)
[3] = 2.5 µM, library screen: screen1, EWS-FLI1 expression: high (no doxycycline)
[4] = 2.5 µM, library screen: screen1, EWS-FLI1 expression: low (doxycycline-induced shRNA knockdown)
[5] = 0.103 µM, library screen: screen3, EWS-FLI1 expression: high (no doxycycline)
[6] = 0.103 µM, library screen: screen3, EWS-FLI1 expression: low (doxycycline-induced shRNA knockdown)
[7] = 0.308 µM, library screen: screen3, EWS-FLI1 expression: high (no doxycycline)
[8] = 0.308 µM, library screen: screen3, EWS-FLI1 expression: low (doxycycline-induced shRNA knockdown)
[9] = 0.926 µM, library screen: screen3, EWS-FLI1 expression: high (no doxycycline)
[10] = 0.926 µM, library screen: screen3, EWS-FLI1 expression: low (doxycycline-induced shRNA knockdown)
[11] = 2.8 µM, library screen: screen3, EWS-FLI1 expression: high (no doxycycline)
[12] = 2.8 µM, library screen: screen3, EWS-FLI1 expression: low (doxycycline-induced shRNA knockdown)
[13] = 8.3 µM, library screen: screen3, EWS-FLI1 expression: high (no doxycycline)
[14] = 8.3 µM, library screen: screen3, EWS-FLI1 expression: low (doxycycline-induced shRNA knockdown)
[15] = 25 µM, library screen: screen3, EWS-FLI1 expression: high (no doxycycline)
[16] = 25 µM, library screen: screen3, EWS-FLI1 expression: low (doxycycline-induced shRNA knockdown)
[17] = 0.25 µM, library screen: screen2, EWS-FLI1 expression: high (no doxycycline)
[18] = 0.25 µM, library screen: screen2, EWS-FLI1 expression: low (doxycycline-induced shRNA knockdown)
[19] = 2.5 µM, library screen: screen2, EWS-FLI1 expression: high (no doxycycline)
[20] = 2.5 µM, library screen: screen2, EWS-FLI1 expression: low (doxycycline-induced shRNA knockdown)
[21] = 0.025 µM, library screen: screen2, EWS-FLI1 expression: high (no doxycycline)
[22] = 0.025 µM, library screen: screen2, EWS-FLI1 expression: low (doxycycline-induced shRNA knockdown)
[23] = 25 µM, library screen: screen2, EWS-FLI1 expression: high (no doxycycline)
[24] = 25 µM, library screen: screen2, EWS-FLI1 expression: low (doxycycline-induced shRNA knockdown)

Measured: cell viability (log2)

C[C@@H]1CC[C@@]2(OC1)O[C@H]1C[C@H]3[C@@H]4CC[C@@H]5C[C@@H](O)CC[C@]5(C)[C@H]4CC[C@]3(C)[C@H]1[C@@H]2C
inactive: [1] 0.0641 | [2] 0.0518 | [3] 0.077 | [4] 0.0287

CSc1nnc(-c2ccccc2)c(-c2ccccc2)n1
inactive: [1] 0.103 | [2] 0.00324 | [3] 0.0984 | [4] 0.0395

COc1cc(OC)c2c(c1)O[C@H](c1cc(OC)c(OC)c(OC)c1)[C@H](OC(=O)c1cc(OC)c(OC)c(OC)c1)C2
inactive: [1] 0.0414 | [2] 0.0159 | [3] 0.0705 | [4] -0.00627

CC1OC(OC2C(O)COC(OC3C(C)OC(OC4C(OC(=O)C56CCC(C)(C)CC5C5=CCC7C8(C)CCC(OC9OC(CO)C(O)C(O)C9O)C(C)(C)C8CCC7(C)C5(C)CC6O)OCC(O)C4O)C(O)C3O)C2O)C(O)C(O)C1O (stereo unspecified)
inactive: [1] 0.0486 | [2] 0.0258 | [3] 0.0372 | [4] 0.223

COC(=O)c1c(C)c2c(c(C)c1OC)OC(=O)c1c(C)c(Cl)c(OC)c(Cl)c1O2
inactive: [1] 0.0616 | [2] 0.043 | [3] 0.0828 | [4] 0.0347

Cc1cn([C@@H]2C[C@@H](O)[C@H](CO)O2)c(=O)[nH]c1=O
inactive: [5] 0.207 | [6] 0.0457 | [7] 0.0611 | [8] 0.118 | [9] 0.128 | [10] 0.0817 | [11] 0.203 | [12] 0.115 | [13] 0.177 | [14] 0.101 | [15] 0.139 | [16] 0.167

Cc1cn([C@H]2C=C[C@@H](CO)O2)c(=O)[nH]c1=O
inactive: [5] -0.00295 | [6] 0.0515 | [17] 0.197 | [18] 0.032 | [7] -0.0178 | [8] 0.0223 | [9] 0.0714 | [10] 0.0163 | [19] 0.101 | [20] 0.0899 | [11] 0.0507 | [12] 0.0197 | [13] 0.102 | [14] 0.0821 | [15] 0.0208 | [16] 0.0668

O=c1[nH]c(=O)n([C@H]2C[C@H](O)[C@@H](CO)O2)cc1Br
inactive: [17] 0.238 | [18] 0.0517 | [19] 0.037 | [20] 0.0646

Cc1cn([C@H]2C[C@H](N=[N+]=[N-])[C@@H](CO)O2)c(=O)[nH]c1=O
inactive: [21] 0.0606 | [22] 0.0603 | [2] -0.108 | [17] 0.183 | [18] 0.0909 | [19] 0.12 | [20] 0.103 | [23] 0.0992 | [24] 0.0558
active: [1] -0.142 | [3] -1.07 | [4] -0.798

O=c1[nH]c(=O)n([C@H]2C[C@H](O)[C@@H](CO)O2)cc1/C=C/Br
inactive: [17] 0.184 | [18] 0.138 | [19] 0.072 | [20] 0.108

C[C@H]1O[C@@H](n2cc(F)c(=O)[nH]c2=O)[C@H](O)[C@@H]1O
active: [1] -0.21 | [3] -1.24 | [19] -0.257 | [23] -2.97 | [24] -0.654
inactive: [21] 0.0333 | [22] 0.0231 | [2] 0.08 | [17] -0.00269 | [18] 0.0834 | [4] -0.0424 | [20] 0.0331

O=c1[nH]c(=O)n([C@H]2C[C@H](O)[C@@H](CO)O2)cc1F
inactive: [21] 0.0911 | [22] 0.0185 | [5] 0.0528 | [6] 0.0374 | [2] 0.23 | [18] 0.103 | [8] 0.079 | [10] 0.0595 | [4] 0.156 | [20] 0.138 | [12] 0.0813 | [14] 0.0595 | [24] -0.0409 | [16] 0.0541
active: [1] -1.07 | [17] -0.231 | [7] -0.266 | [9] -0.534 | [3] -1.48 | [19] -0.805 | [11] -0.621 | [13] -0.85 | [23] -0.944 | [15] -1.03

CCCCCOC(=O)Nc1nc(=O)n([C@@H]2O[C@H](C)[C@@H](O)[C@H]2O)cc1F
inactive: [5] 0.057 | [6] 0.111 | [7] 0.147 | [8] 0.143 | [9] 0.154 | [10] 0.121 | [11] 0.179 | [12] 0.14 | [13] 0.166 | [14] 0.0924 | [15] 0.195 | [16] 0.124

O=c1[nH]c(=O)n([C@H]2C[C@H](O)[C@@H](CO)O2)cc1C(F)(F)F
inactive: [5] 0.105 | [6] 0.105 | [1] -0.0346 | [2] 0.0988 | [7] 0.134 | [8] 0.147 | [9] 0.108 | [10] 0.0588 | [3] 0.0509 | [4] 0.029 | [11] 0.0746 | [12] 0.0921 | [13] 0.0584 | [14] 0.048 | [16] 0.124
active: [15] -0.362

CCc1cn([C@H]2C[C@H](O)[C@@H](CO)O2)c(=O)[nH]c1=O
inactive: [21] 0.0952 | [22] 0.0914 | [1] 0.152 | [2] 0.0662 | [17] 0.0236 | [18] 0.0662 | [3] 0.079 | [4] 0.152 | [19] 0.176 | [20] 0.0177 | [23] -0.0289 | [24] 0.0946

O=C(O)c1cc(=O)c(O)c2c(O)c(O)ccc2c1
inactive: [1] 0.0685 | [2] 0.0312 | [3] 0.157 | [4] 0.0783

Fc1cccc(CN2CCN(Cc3ccco3)CC2)c1
inactive: [1] 0.0188 | [2] 0.159 | [3] 0.104 | [4] 0.135

C=CCCCCCCCCCCCC=CC(O)COC(C)=O (stereo unspecified)
inactive: [1] -0.0116 | [2] 0.0382 | [3] 0.137 | [4] 0.0541

From the supplement of paper PMC6089552
